IL-1B inflam inh: blocks inflammasome-driven IL-1 beta release | THP-1 LPS/ATP IL-1B secretion, AlphaLISA, 16 h; stronger effect = lower value | activity change, % at 57.5 µM | 360,000 compounds, 4.7% hits | AID 743279; in the data active means activity change below about -50%; inconclusive means mostly about -30% to -49%
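Secreted IL-1B measured by AlphaLISA bead assay after 16 h compound exposure of THP-1 cells; compounds (final up to 57.5 uM) added 1 h before LPS (250 ng/mL) and ATP (1.25 mM) stimulation; lower signal means less secretion.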
ELG1 repair inh: inhibitors of ELG1-dependent DNA repair in HEK293T cells; HEK293T ELG1-luciferase reporter, luminescence, 16 h; DNA damage induced by 5-fluorouridine; Potency, µM (titrated, usually from 46.1 µM), usual class: inhibitors; 330,000 compounds, 2.3% hits; AID 504467; further: nearly all actives have a fitted effect of over 55% in size
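Step one: seed 2,000 cells per well. Step two: pin-transfer compound or DMSO alongside 5-fluorouridine. Step three: incubate 16 hr, 37 °C, 5% CO2. Step four: add ONE-Glo, wait 30 min, read luminescence.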
TDP1 cell CPT: DT40-hTDP1 cell growth loss with CPT; chicken DT40 Tdp1-/-;hTDP1 cells + 20 nM CPT, ATP luminescence, 48 h; Potency, µM (doses to about 46.2 µM), hits mostly inhibitors; 420,000 compounds, 12% hits; AID 686979; further: nearly all actives have a fitted effect of over 55% in size
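Chicken DT40 Tdp1-/- cells complemented with human TDP1, 400 cells/well, exposed to compounds plus 20 nM camptothecin for at least 48 h at 37 C; viability read as ATP content by CellTiter-Glo luminescence.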
TDP1 cell noCPT: qHTS for Inhibitors of human tyrosyl-DNA phosphodiesterase 1 (TDP1): qHTS in cells in absence of CPT | Potency, µM (titrated, usually from 46.2 µM), most hits filed as inhibitors | 420,000 compounds, 15% hits | DT40 Tdp1-/- hTDP1 cells, no CPT, ATP luminescence, 48 h; further: nearly all actives have a fitted effect of over 55% in size
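Seeded 400 DT40-hTDP1 cells/well (vehicle DMSO, no 20 nM CPT); pinned compounds; ≥48 hr at 37 °C; CellTiter-Glo luminescence as viability measure.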
HT1080-NT tox: kills 2HG-producing HT-1080-NT fibrosarcoma cells. HT-1080-NT fibrosarcoma viability, CellTiter-Glo ATP luminescence, 48 h. Potency, µM (titrated, usually from 46.1 µM), actives largely listed as cytotoxic. 360,000 compounds, 1.6% hits. AID 686970;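 further: NT is the 2HG producing partner of a matched IDH1 knockdown line; nearly all actives have a fitted effect of over 55% in size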
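A 48-hour cytotoxicity screen used HT-1080-NT cells plated 2 hours before compound delivery. ATP-based CellTiter-Glo luminescence measured viability, normalized to DMSO and no-cell controls.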
HT1080 IDH1KD tx: kills HT-1080 cells with IDH1 knockdown. HT-1080 IDH1 knockdown viability, ATP luminescence, 48 h. Potency, µM (titrated, usually from 46.1 µM), usual class: cytotoxic. 360,000 compounds, 2% hits
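Assay cells: HT-1080 with IDH1 knockdown, 750 per well, RPMI/5% FBS. Exposure: 48 h at 37 °C following 2 h pre-incubation. Read: CellTiter-Glo luminescence; fitted concentration-response, curve class assigned.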
Hits are given with their value; i = inactive; ? = inconclusive; nt = no result shown; [ ] = remark or other dose. Sampled rows, rich in hits. Any-hit rate of the full collection: about 19%. Unless noted, the call rests on the fitted dose curve; in most records, active means well fitted curve in the direction sought with a large enough effect; inconclusive means small, poorly fitted or top-dose-only effect, or another doubt; inactive means no such curve, though single readings can be large; an effect the other way counts as inactive or inconclusive.

SMILES	IL-1B inflam inh	ELG1 repair inh	TDP1 cell CPT	TDP1 cell noCPT	HT1080-NT tox	HT1080 IDH1KD tx
Nc1ccccc1/C=C/c1ccnc2ccccc12	nt	nt	5µM	3.2µM	nt	nt
CCOC(=O)CSC1=C(C#N)C(=O)NC(c2ccc(OC)c(OC)c2)S1 (configuration not stated)	i	i	16µM	12µM	i	i
COC(=O)C1CN(C(=O)COc2cccc(C)c2C)c2ccccc2O1 (configuration not stated)	i	?	i	i	i	i
O=S(=O)(Cc1ccccc1)N1CCCC(c2nc(-c3ccc(F)cc3)no2)C1 (configuration not stated)	i	i	i	18µM	i[9.24 µM]	i
O=C(O)CSc1ncnc2scc(-c3ccccc3)c12	i	i	i	i	i	i
CCCCC(=O)N/N=C/c1ccc(Sc2cccc3cccnc23)o1	i	?	?	23µM	?	?
CCOc1cc(/C=C2\N=C(C)OC2=O)cc(Cl)c1OCC(=O)OC	i	nt	?	?	i	i
CCOCCCNC(c1ccccc1)c1ccncc1 (configuration not stated)	i	i	i	i	i	i
COc1cccc(Nc2ncc3ncc(=O)n(CCc4ccccc4)c3n2)c1	nt	nt	i	i	nt	nt
COc1ccc(NC(=O)c2cccc(S(=O)(=O)N3CCCCCC3)c2)cc1	i	20.6µM	?	14.6µM	?	?
O=C(c1ccco1)N1CCN(C2CN(C3CCCCC3)S(=O)(=O)C2)CC1 (configuration not stated)	i	nt	i	i	?	i
COc1cc(NC(=O)c2ccc(C)cc2)c(OC)cc1NC(=O)CN1CCOCC1	i	?	?	16µM	i	i
COc1ccc2cc(C(=O)N(C)CC(=O)Nc3ccccc3Br)ccc2c1	i	?	?	i	i	i
CC(Sc1nc2ccccc2[nH]1)C(=O)Nc1ccccc1F (configuration not stated)	?	i	i	i	i	i
COc1ccc(CCNC(=O)CCn2c(=O)c3ccccc3n(Cc3ccccc3C)c2=O)cc1OC	nt	nt	15µM	18µM	nt	nt
O=C1/C(=N\S(=O)(=O)c2cccs2)C([n+]2ccc(CCCc3ccccc3)cc2)=C([O-])c2ccccc21	i	13µM	i	i	i	?
COc1cc(OC)cc(C(=O)NC2CCN(CC(=O)Nc3cccc4ccccc34)CC2)c1	i	12µM	i	i	i	i
Cc1cc(C(=O)NCc2cccs2)c(C)o1	i	i	26µM	18µM	i	i
Cc1ccc(S(=O)(=O)/N=C(\CN2CCOCC2)N2CCCC2)cc1	i	i	i	i	i	i
CN(c1ccc(C(=O)NCCSCc2ccc(Cl)cc2)cc1)S(=O)(=O)c1ccccc1	i	?	16µM	16µM	i	i
Cc1ccc(C(=O)COC(=O)CN2C(=O)C3C4CCC(C4)C3C2=O)cc1C (configuration not stated)	i	i	i	i	i	i
CO[C@H]1[C@H](NC(=O)C(C)C)c2ccccc2C12CCN(Cc1c(C)nn(C)c1Cl)CC2	nt	nt	i	i	nt	nt
Cc1ccc(CC(=O)Nc2ccc(F)c([N+](=O)[O-])c2)cc1C	i	i	i	?	i	i
O=C(NCCN1Cc2ccccc2OC(c2ccccc2F)C1)c1ccco1 (configuration not stated)	nt	nt	i[9.04 µM]	?	nt	nt
Cc1sc2ncnc(Sc3nnnn3-c3ccccc3)c2c1C	-101	?	5.8µM	7.1µM	10µM	7.1µM
